In test [1] the target is Lysosomal acid glucosylceramidase (Homo sapiens) (UniProt P04062). Kind of test: Glucocerebrosidase-p2 (AID 348; in the data active means potency below about 10 µM; further: potency means the concentration at half of the fitted maximal effect). Particulars: purified GBA, blue fluorogenic substrate, 40 min. In outline:
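Normal human glucocerebrosidase (0.2 nM) with blue fluorogenic substrate (80 uM final) in citrate/phosphate pH 5.9 with 10mM sodium taurocholate, 0.01% tween-20; 40 min RT, NaOH/glycine stop; fluorescence Ex 365/Em 440; AC50 from a titration from 0.6 nM upwards.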

Test [2] in a line: AP1 Signaling Pathway (AID 357).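 Further: ME-180 reporter cells stimulated with EGF at its EC50 level; on the % scale 0 is the no-effect control and ±100 the full control effect.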 Particulars: ME-180 AP-1-bla reporter, EGF-induced, beta-lactamase ratio, 5 h; at 7.69 µM (top of the series) unless noted. In outline: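 A ratiometric CCF4 readout (405 nm excitation; 460 and 530 nm emission) quantified AP-1-driven beta-lactamase in ME-180 cells after 5 h with compound and EC50 EGF; AC50 values were derived for activators and inhibitors.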

Test [3] can be described thus: Stat Signaling Pathway (AID 446).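 Further: ME-180 cervical cancer cells given 40 pM IL-6 alongside compound; SIE-controlled beta-lactamase reporter measured as 460/530 nm FRET emission ratio; on the % scale 0 is the no-effect control and ±100 the full control effect.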 Particulars: ME-180 SIE beta-lactamase reporter, IL-6 stimulated, 5 h; at 7.69 µM (top of the series) unless noted. In outline: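 Overnight-plated ME-180 cells bearing a STAT Inducible Element beta-lactamase reporter; 5 h co-exposure to compound and 40 pM IL-6; values normalized to 300 pM IL-6 and 125 nM JAK inhibitor controls.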
For test [4], the target named is Glucocorticoid receptor (Homo sapiens) (UniProt P04150). The experiment in a line: GR-GFP Redistribution (AID 450;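 active means compounds whose dose series gives a full or clear partial fitted curve of increased nuclear translocation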; further: potency means the concentration at half of the fitted maximal effect). Particulars: U2OS GR-GFP nuclear translocation, laser cytometry, 2 h.
Test [5] shares this target. Kind of test: GR-EFC Redistribution (AID 451; calls by dose curve; further: potency means the concentration at half of the fitted maximal effect). Particulars: CHO-K1 GR-EFC translocation, beta-gal luminescence, 2 h. In outline: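 Translocation of GR-ED fusion to nuclear EA restores b-gal, read by luminescence after 1 h room-temperature detection. Engineered CHO-K1 biosensor cells, 1,000/well, exposed 2 h at 37 C to titrations up to 46 uM final.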
Test [6] deals with Mitogen-activated protein kinase 10 (Mus musculus) (UniProt Q61831). The experiment in a line: JNK3 AlphaScreen Assay (AID 530).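 Further: kinase came from lysate of stimulated human HepG2 cells; signal reports phosphorylation of biotinylated GST-cJun 1-79 at Ser73 with 10 µM ATP; on the % scale 0 is the no-effect control and ±100 the full control effect.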 Particulars: JNK3 lysate, c-Jun phosphorylation; series mostly up to 57.1 µM. In outline:
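Kinase buffer: 20 mM Tris-HCl pH 7.6, 10 mM MgCl2, 1 mM DTT, 0.1 mM Na3VO4, 0.01% Tween-20; ATP 10 uM. Substrate biotin-GST-cJun(1-79), enzyme from activated HepG2 lysates. Detection by Ser73 phospho-antibody AlphaScreen.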
In general terms: Alpha assays give light when donor and acceptor beads are brought close together.

Test [7] can be described thus: Confirmation and Secondary Assay for Modulators of Hemoglobin Beta Chain Splicing at IVS2 654 locus (AID 910; active means well fitted curve in the direction sought with a large enough effect; an effect the other way counts as inactive or inconclusive;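 further: HeLa cells stably carrying EGFP split by mutant beta-globin IVS2-654 intron; per-well total GFP intensity by laser scanning cytometry after 2-day treatment; % of control where 0% means no effect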). Particulars: HeLa EGFP-654 splicing reporter, GFP fluorescence, 48 h; series mostly up to 38.3 µM. In outline: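 Readout: per-well total peak green fluorescence (488 nm ex, 500–520 nm em) from objects 5–250 µm, reflecting correct splicing of an EGFP-654 reporter. Compounds were applied for 2 days at 37 °C to overnight-plated HeLa EGFP-654 cells; controls were DMSO and 500 nM IVS2-654 PNA.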

Test [8] in a line: qHTS Assay for Identification of Small Molecule Agonists for Hypoxia Response Element Signaling Pathway (AID 914; active means well fitted activation curve with a large enough effect in the signal ratio, with a control signal flat, not every such curve was filed as active; the % refers to the signal ratio; further: % of control where 0% means no effect). Particulars: ME-180 (cervical carcinoma) HRE-bla reporter, beta-lactamase ratio, CoCl2, 17 h; activation: stronger effect = higher value. In outline: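 Read-out: CCF4 FRET ratio of 460nm to 530nm emission (excitation 405nm) after 2.5 hours at room temperature, taken from HRE-bla ME-180 cells that had been exposed to compound and EC50 CoCl2 for 17 hours.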

A short description of test [9]: Confirmation and Secondary Assay for Modulators of Hemoglobin Beta Chain Splicing at IVS2 705 locus (AID 930; active means well fitted curve in the direction sought with a large enough effect; an effect the other way counts as inactive or inconclusive;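 further: HeLa cells stably expressing the EGFP-705 splicing reporter; GFP fluorescence per well restored by corrected splicing of the IVS2-705 intron in EGFP; % of control where 0% means no effect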). Particulars: HeLa EGFP-705 splicing reporter, GFP fluorescence, 48 h; series mostly up to 38.3 µM. In outline:
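HeLa EGFP-705 reporter; 500 cells/well, o/n 37C 5% CO2; cpd 2 d; 488 ex/500-520 em laser scan; total peak GFP intensity/well. Ref: 500 nM […] antisense PNA.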

Test [10] addresses Ubiquitin carboxyl-terminal hydrolase 1 (Homo sapiens) (UniProt O94782). Kind of test: Inhibitors of USP1/UAF1: Pilot qHTS (AID 504865; active means well fitted curve in the direction sought with a large enough effect; an effect the other way counts as inactive or inconclusive; further: potency means the concentration at half of the fitted maximal effect; nearly all actives have a fitted effect of over 35% in size). Particulars: purified USP1/UAF1, Ub-rhodamine cleavage fluorescence; series mostly up to 54.9 µM. In outline:
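USP1/UAF1 complex at 1 nM preincubated 15 min at room temperature with compound, then Ub-Rho substrate added at 150 nM final. Fluorescence (480/540 nm) read kinetically in 50 mM HEPES pH 7.8, 0.5 mM EDTA, 1 mM TCEP, 0.1 mg/ml BSA, 0.01% Tween-20.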

Test [11] in a line: Primary qHTS for small molecule stabilizers of the endoplasmic reticulum resident proteome: Secreted ER Calcium Modulated Protein (SERCaMP) assay (AID 1508630; active means well fitted curve in the direction sought with a large enough effect; an effect the other way counts as inactive or inconclusive; further: on the % scale 0 is the no-effect control and ±100 the full control effect). Particulars: SH-SY5Y GLuc-SERCaMP (Gaussia luciferase released on ER calcium loss) secretion, thapsigargin, luminescence; series mostly up to 38.4 µM. In outline:
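The SH-SY5Y reporter protocol was run at 3 concentrations up to 38.3 uM (primary) or 11 concentrations (follow-up): 16 h compound, 100 nM thapsigargin for 4 h, then extracellular luciferase luminescence.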

Test [12] is described as follows: NFAT Signaling Pathway (AID 444). Particulars: Jurkat NFAT-bla M1, carbachol, beta-lactamase ratio, 5 h; at 7.69 µM (top of the series) unless noted. In outline: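 Read-out: CCF4 FRET ratio (460 nm/530 nm) after 1 h RT dye loading, used for %activity and AC50 from titration series. Cells: Jurkat NFAT-β-lactamase/M1 line, treated with compound plus 1 uM carbachol for 5 h, 37 °C.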

The target in test [13] is 3',5'-cyclic-AMP phosphodiesterase 4B (Homo sapiens) (UniProt Q07343). Kind of test: qHTS Assay for Inhibitors of PDE-IV (AID 607; active means well fitted activation curve with a large enough effect in the main read-out, with a control signal flat, not every such curve was filed as active; further: % of control where 0% means no effect). Particulars: HEK293 ACTOne CNG channel cells, membrane potential fluorescence; series mostly up to 22.9 µM. In outline: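 Live HEK293 cells with a modified cyclic nucleotide-gated (CNG) channel report intracellular cAMP via membrane-potential dye fluorescence (ex 535/em 590 nm). Endogenous PDE-IV was targeted. Compounds were tested at up to 22.9 uM final; RO 20-1724 100 uM served as control.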
Background: Quantitative high-throughput screening tests each substance at several concentrations.

The target in test [14] is Cytochrome P450 3A4 (Homo sapiens) (UniProt P08684). The experiment in a line: qHTS Assay for Activators of Cytochrome P450 3A4 (AID 885; active means well fitted curve in the direction sought with a large enough effect; an effect the other way counts as inactive or inconclusive; further: nearly all actives have a fitted effect of over 65% in size). Particulars: recombinant CYP3A4, Luciferin-PPXE luminescence, 60 min; series mostly up to 57.1 µM. In outline:
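Using 20nM recombinant human CYP3A4 in potassium phosphate (200mM), substrate Luciferin-PPXE at 25uM, luminescent luciferin detection followed a 60-min RT NADPH reaction; data scaled to 57 uM ketoconazole.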

The target is the same in test [15]. Kind of test: qHTS Assay for Inhibitors and Substrates of Cytochrome P450 3A4 (AID 884; active means well fitted curve in the direction sought with a large enough effect; an effect the other way counts as inactive or inconclusive; further: potency means the concentration at half of the fitted maximal effect; nearly all actives have a fitted effect of over 50% in size). Particulars: recombinant CYP3A4, Luciferin-PPXE luminescence; series mostly up to 57.1 µM. In outline: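 Luminescent readout of luciferin produced by CYP3A4 (20 nM) dealkylation of Luciferin-PPXE, 25 uM (its KM). NADPH-driven reaction ran 60 min at RT after 10 min compound preincubation; data scaled to 57 uM ketoconazole as 100% inhibition.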

A number with no mark means an inactive call. Records with an inconclusive call do not appear. Activity calls are given as the source filed them. Unless noted, the call rests on the fitted dose curve; in most records, active means well fitted curve in either direction with a large enough effect (not every such curve was filed as active); inconclusive means small, poorly fitted or top-dose-only effect, or another doubt; inactive means flat fitted curve, though single readings scatter. Some results are limits rather than exact numbers.

Lysosomal acid glucosylceramidase (Homo sapiens), sequence (P04062 whole entry, looked up): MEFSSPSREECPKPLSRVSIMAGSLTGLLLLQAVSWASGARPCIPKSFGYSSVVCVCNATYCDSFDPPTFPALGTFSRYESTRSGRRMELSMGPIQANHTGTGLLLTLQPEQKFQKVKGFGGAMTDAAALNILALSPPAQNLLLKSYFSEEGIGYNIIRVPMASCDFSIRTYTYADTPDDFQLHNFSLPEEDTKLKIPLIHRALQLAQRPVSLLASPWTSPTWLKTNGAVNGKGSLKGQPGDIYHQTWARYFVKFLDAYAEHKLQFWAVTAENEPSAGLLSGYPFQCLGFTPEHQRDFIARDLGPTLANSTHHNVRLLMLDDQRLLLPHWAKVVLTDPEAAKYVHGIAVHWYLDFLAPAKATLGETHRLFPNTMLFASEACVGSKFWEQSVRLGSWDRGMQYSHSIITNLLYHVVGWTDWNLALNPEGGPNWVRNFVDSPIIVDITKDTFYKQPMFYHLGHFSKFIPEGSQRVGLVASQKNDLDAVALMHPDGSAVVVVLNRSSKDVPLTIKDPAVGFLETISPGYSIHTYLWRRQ
Glucocorticoid receptor (Homo sapiens), sequence (P04150 whole entry, looked up, the tested form may be a part): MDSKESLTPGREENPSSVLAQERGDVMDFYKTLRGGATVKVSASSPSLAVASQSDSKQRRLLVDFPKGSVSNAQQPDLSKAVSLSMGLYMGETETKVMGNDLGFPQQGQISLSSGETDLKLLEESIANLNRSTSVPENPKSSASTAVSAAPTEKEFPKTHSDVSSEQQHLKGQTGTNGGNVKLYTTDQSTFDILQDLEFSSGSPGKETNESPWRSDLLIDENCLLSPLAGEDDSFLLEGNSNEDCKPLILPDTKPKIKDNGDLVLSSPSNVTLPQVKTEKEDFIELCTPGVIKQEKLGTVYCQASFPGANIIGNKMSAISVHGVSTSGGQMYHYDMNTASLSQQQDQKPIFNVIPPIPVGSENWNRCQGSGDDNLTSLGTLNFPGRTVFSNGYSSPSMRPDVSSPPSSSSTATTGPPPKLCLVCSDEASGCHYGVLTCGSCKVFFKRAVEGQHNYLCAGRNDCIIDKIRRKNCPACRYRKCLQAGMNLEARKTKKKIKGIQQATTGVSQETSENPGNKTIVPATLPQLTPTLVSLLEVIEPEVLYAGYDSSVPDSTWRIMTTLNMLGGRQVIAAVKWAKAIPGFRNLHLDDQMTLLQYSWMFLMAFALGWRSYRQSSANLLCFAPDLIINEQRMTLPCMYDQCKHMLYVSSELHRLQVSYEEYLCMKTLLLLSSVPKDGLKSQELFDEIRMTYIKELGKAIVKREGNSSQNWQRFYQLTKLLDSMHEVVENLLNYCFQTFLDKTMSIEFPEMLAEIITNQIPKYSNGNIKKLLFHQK
3',5'-cyclic-AMP phosphodiesterase 4B (Homo sapiens), sequence (Q07343 whole entry, looked up): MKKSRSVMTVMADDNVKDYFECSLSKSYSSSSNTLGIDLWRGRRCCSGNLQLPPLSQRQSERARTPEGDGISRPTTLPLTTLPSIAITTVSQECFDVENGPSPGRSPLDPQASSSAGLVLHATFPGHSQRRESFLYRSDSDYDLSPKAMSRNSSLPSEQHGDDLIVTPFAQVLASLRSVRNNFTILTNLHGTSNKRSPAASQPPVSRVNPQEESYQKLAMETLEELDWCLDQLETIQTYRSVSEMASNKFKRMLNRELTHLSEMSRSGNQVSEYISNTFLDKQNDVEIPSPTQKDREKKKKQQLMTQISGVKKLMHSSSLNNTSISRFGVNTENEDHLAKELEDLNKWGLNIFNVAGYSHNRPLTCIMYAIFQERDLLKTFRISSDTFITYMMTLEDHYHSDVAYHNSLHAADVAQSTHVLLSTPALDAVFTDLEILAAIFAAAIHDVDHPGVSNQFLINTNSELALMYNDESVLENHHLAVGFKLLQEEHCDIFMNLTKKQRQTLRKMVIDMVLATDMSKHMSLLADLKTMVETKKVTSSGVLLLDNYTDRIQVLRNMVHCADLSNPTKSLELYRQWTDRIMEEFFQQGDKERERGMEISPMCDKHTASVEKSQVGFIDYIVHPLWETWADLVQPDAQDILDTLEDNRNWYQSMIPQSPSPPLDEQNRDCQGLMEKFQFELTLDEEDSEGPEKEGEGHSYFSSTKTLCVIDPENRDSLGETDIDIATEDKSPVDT
Cytochrome P450 3A4 (Homo sapiens), sequence (P08684 whole entry, looked up): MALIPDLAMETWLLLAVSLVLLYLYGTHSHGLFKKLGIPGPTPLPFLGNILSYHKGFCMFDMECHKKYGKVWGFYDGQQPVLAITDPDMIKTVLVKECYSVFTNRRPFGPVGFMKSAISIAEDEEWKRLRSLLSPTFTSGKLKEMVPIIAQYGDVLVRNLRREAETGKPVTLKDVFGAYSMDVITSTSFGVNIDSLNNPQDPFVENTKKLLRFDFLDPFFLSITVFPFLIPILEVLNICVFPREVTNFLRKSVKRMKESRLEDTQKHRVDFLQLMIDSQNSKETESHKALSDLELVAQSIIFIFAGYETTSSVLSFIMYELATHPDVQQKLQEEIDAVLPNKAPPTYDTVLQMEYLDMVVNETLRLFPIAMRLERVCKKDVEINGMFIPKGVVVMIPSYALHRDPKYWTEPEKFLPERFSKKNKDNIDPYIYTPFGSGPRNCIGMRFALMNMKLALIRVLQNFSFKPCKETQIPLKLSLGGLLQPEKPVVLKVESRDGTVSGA
Ubiquitin carboxyl-terminal hydrolase 1 (Homo sapiens), sequence (O94782 whole entry, looked up): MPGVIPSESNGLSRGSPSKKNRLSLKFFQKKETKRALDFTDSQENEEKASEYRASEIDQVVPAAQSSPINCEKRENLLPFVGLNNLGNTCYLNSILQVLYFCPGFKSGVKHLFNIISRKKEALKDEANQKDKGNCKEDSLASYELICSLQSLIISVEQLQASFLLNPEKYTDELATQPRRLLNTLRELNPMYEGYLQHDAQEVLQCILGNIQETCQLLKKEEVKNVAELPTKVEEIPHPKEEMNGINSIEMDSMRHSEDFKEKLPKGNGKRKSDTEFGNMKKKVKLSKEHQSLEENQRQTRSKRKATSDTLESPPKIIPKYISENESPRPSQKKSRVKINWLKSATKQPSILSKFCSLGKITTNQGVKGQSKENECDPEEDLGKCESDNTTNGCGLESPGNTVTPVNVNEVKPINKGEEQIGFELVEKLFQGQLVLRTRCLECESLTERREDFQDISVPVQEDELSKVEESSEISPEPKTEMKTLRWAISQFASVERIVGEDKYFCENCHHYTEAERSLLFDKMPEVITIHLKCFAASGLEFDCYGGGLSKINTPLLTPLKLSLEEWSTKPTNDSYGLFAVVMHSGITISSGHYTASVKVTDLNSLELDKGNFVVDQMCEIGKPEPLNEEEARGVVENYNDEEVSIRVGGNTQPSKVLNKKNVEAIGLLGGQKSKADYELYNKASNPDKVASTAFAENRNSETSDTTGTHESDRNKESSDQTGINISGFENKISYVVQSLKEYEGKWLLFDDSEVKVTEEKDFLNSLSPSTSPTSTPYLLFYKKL

`Cc1cccc(CNc2cc(-c3ccccc3C)ncn2)c1`: the Potency in [1] was more than 11.4 µM; in [4] it was more than 46 µM; in test [5], more than 46 µM; in test [10] it was 44.7 µM (active). Besides, in test [2], the activity change, negative = inhibition was 13.4%. The activity, negative = inhibition in test [3] is -8.32%. In addition, the Potency entry in [6] and in [7] was “inactive” each time. In test [8], the activation is 16.7%. Moreover, the compound was called inactive in test [9] and in [11].
Take `N#Cc1cccc(NC(=O)N2CC3(CCN(C(=O)c4cnccn4)CC3)C2)c1`: the Potency in [1] is more than 11.4 µM; in test [5], more than 46 µM. Moreover, the results for the activity change, negative = inhibition in test [2] and in test [12] were -10.3% and 14.6%, respectively. For the same compound, the Potency result in test [6] and in test [13] was “inactive” in each case. In addition, the outcome in test [11] was inactive.
Regarding `COCCn1c(=O)c(-c2ccc(OC)cc2)nc2cnc(Nc3ccccc3)nc21`, the Potency was more than 11.4 µM in [1], more than 9.22 µM in test [4] and more than 46 µM in [5]. Further, the activity change, negative = inhibition was 6.46% in [2] and -9.78% in test [12]. Further, the Potency result in test [6] and in [13] was “inactive” each time. In addition, in test [11], the result was inactive.
In the case of `c1cncc(-c2nc(NCCN3CCOCC3)c3ccccc3n2)c1`, the results for the Potency in test [1], in test [4] and in test [5] were more than 11.4 µM, more than 46 µM and more than 46 µM, respectively. Moreover, the activity change, negative = inhibition in [2] is -8.53%; in test [12], 7.81%. In addition, the Potency entry in test [6], in test [13], in [14] and in test [7] was “inactive” each time. Further, the compound was called inactive in test [9] and in test [11].
Regarding `Cn1cccc1C(=O)N1CCC2(CCCN(C(=O)Nc3cccc(C#N)c3)C2)CC1`, the results for the Potency in test [1] and in test [5] were more than 11.4 µM and more than 46 µM, respectively. Further, the activity change, negative = inhibition in test [2] was -6.91%. The activity, negative = inhibition in [3] was -16.1%. Besides, the Potency entry in test [6] and in [13] was “inactive” throughout. Further, the result in [11] was inactive.
`O=C(c1ccncc1)N1CCC2(CCCN(c3ncccn3)C2)CC1`: the Potency in test [1] is more than 11.4 µM; in test [5], more than 46 µM. Besides, the activity change, negative = inhibition in test [2] is -5.83%. For the same compound, the activity, negative = inhibition in test [3] is 5.19%. Besides, the Potency entry in test [6] and in test [13] was “inactive” in each case. In addition, in [11], the result was inactive.
Consider `O=C(c1ccco1)N1CCC2(CCN(Cc3cc(C(F)(F)F)cc(C(F)(F)F)c3)CC2)CC1`, for which the values for the Potency in [1] and in [5] were more than 11.4 µM and more than 46 µM, respectively. The activity change, negative = inhibition in [2] is -1.98%; in test [12] it was 2.65%. The activity, negative = inhibition in test [3] was 0.499%. Further, the Potency result in test [6] and in test [13] was “inactive” in each case. Moreover, the activation in [8] was -7.14%. The result in test [11] was inactive.
As for `O=S(=O)(c1ccccc1)N1CCC2(CCCN(c3ccncc3)C2)CC1`, the figures for the Potency in test [1] and in test [5] were more than 11.4 µM and more than 46 µM, respectively. In test [2], the activity change, negative = inhibition was 22.1%. Besides, the activity, negative = inhibition in test [3] is 9.67%. Moreover, the Potency result in test [6] and in [13] was “inactive” in each case. For the same compound, the result in test [11] was inactive.
With `CCNc1ncc2nc(-c3cccs3)c(=O)n(-c3ccc(OC)cc3)c2n1`, the Potency in test [1] was more than 11.4 µM; in [4] it was more than 9.22 µM; in [5] it was more than 46 µM. For the same compound, the activity change, negative = inhibition was -0.164% in test [2] and -15.9% in [12]. Moreover, in [6], the Potency result is “inactive”. Further, the outcome in test [11] was inactive.
On to `N#CCCn1c(=O)cnc2cnc(Nc3ccccc3)nc21`, for which the Potency in test [1] was more than 11.4 µM; in test [4], more than 9.22 µM; in test [5] it was more than 46 µM. For the same compound, the activity change, negative = inhibition in [2] is -26.6%; in test [12], -3.19%. In addition, the Potency result in [6] is “inactive”. Besides, the outcome in [11] was inactive.
For `O=C(c1cnccn1)N1CCC2(CC1)CCN(c1cccc(-c3ccccc3)c1)CC2`, the figures for the Potency in [1] and in test [5] were more than 11.4 µM and more than 46 µM, respectively. Also, in [2], the activity change, negative = inhibition was -9.46%. In addition, the activity, negative = inhibition in test [3] is -13.7%. The result in test [11] was inactive.
In the case of `O=C(c1cccc(F)c1)N1CCC[C@@]2(CCN(Cc3ccncc3)C2)C1`, the figures for the Potency in test [1], in [5] and in test [15] were more than 11.4 µM, more than 46 µM and 3.16 µM (active), respectively. In addition, the activity change, negative = inhibition in test [2] was -12%; in test [12], -14.7%. Further, the activity, negative = inhibition in test [3] is -0.901%. Besides, the Potency result in test [6] and in test [14] was “inactive” in each case. For the same compound, the outcome in test [11] was inactive.
For the compound `O=C(c1ccncc1)N1CCC[C@@]2(CCN(Cc3ccccc3)C2)C1`, the Potency was more than 11.4 µM in [1] and more than 46 µM in test [5]. Besides, the activity change, negative = inhibition in [2] is 1%; in test [12], -11.7%. In test [3], the activity, negative = inhibition was 7.78%. For the same compound, the Potency result in test [6], in test [13] and in test [14] was “inactive” each time. Besides, in test [11], the outcome was inactive.
For `COc1ccc(C(=O)N2CCC3(CCCN(c4ccc(-c5ccccc5)cc4)C3)CC2)cc1`, the Potency in test [1] was more than 11.4 µM; in test [5], more than 46 µM. For the same compound, in test [2], the activity change, negative = inhibition was -8.58%. The activity, negative = inhibition in test [3] is 0.229%. In addition, the Potency entry in [6] and in [13] was “inactive” each time. For the same compound, the outcome in test [11] was inactive.

The values are drawn from PubChem BioAssay (NCATS).
